Drawing on ChEMBL document CHEMBL5606458, “ASAP - ZIKV NS2B-NS3 protease fluorescence single point” (2024), this text covers inhibition for 19 compounds.

The assay concerns the target Nonstructural protein 3 (Zika virus) (UniProt A0A024AXB9).

Screen size: about 2,700 compounds; about 160 (5.9%) showed an effect of 50% or more. This excerpt belongs to a sample that is enriched for strong results.

Sequence of Nonstructural protein 3 (Zika virus) (A0A024AXB9 as listed by the source): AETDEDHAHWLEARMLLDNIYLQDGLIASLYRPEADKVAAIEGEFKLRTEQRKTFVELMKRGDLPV

In general, inhibition refers to the relative decrease from the control value, in per cent. Consider `CC(C)(C)OC(=O)Cn1ccnc(N2CC[C@@H](CO)C2)c1=O`, for which the inhibition stood at 11.6% (PRVABC59, Concentration 49.5 uM, Number of replicates 2.0, Standard deviation 1.325865675699347 %); 22.2% (PRVABC59, Concentration 99.01 uM, Number of replicates 2.0, Standard deviation 1.7656333109073532 %); 37.1% (PRVABC59, Concentration 198.0 uM, Number of replicates 2.0, Standard deviation 1.622873505631253 %).
Consider `O=C(O)c1cc(Cl)ccc1NS(=O)(=O)c1ccc(Br)cc1`, for which the inhibition reads like this: (PRVABC59, Concentration 49.5 uM, Number of replicates 2.0, Standard deviation 0.7950601733582335 %) 7.77%; (PRVABC59, Concentration 99.01 uM, Number of replicates 2.0, Standard deviation 0.4216229111618842 %) 14.7%; (PRVABC59, Concentration 198.0 uM, Number of replicates 2.0, Standard deviation 0.3312742292956271 %) 24.5%.
Take `CCn1ccnc(N2CC[C@H](c3ccc(C#N)cc3)C2)c1=O`: the inhibition reads like this: (PRVABC59, Concentration 49.5 uM, Number of replicates 2.0, Standard deviation 3.318813799365356 %) 8.78%; (PRVABC59, Concentration 99.01 uM, Number of replicates 2.0, Standard deviation 2.601162551030959 %) 17.7%; (PRVABC59, Concentration 198.0 uM, Number of replicates 2.0, Standard deviation 2.251403725502818 %) 31.6%.
With `CCn1ccnc(N2CC[C@H](C3CCOCC3)C2)c1=O`, the inhibition is, setting by setting: (PRVABC59, Concentration 50.0 uM, Number of replicates 2.0, Standard deviation 1.8994947363510455 %) 7.04%; (PRVABC59, Concentration 100.0 uM, Number of replicates 2.0, Standard deviation 0.728011618047951 %) 14.4%; (PRVABC59, Concentration 200.0 uM, Number of replicates 2.0, Standard deviation 0.3716947428915149 %) 27.3%.
Turning to `N[C@H]1C[C@H](CNC(=O)[C@@H](NC(=O)OCc2ccccc2)c2ccc(OCc3ccccc3)cc2)C1`, the inhibition (PRVABC59, Concentration 49.5 uM, Number of replicates 2.0, Standard deviation 3.7963377615811797 %) was determined as 3.96%; the inhibition (PRVABC59, Concentration 99.01 uM, Number of replicates 2.0, Standard deviation 2.5827561793492815 %) came to 42.9%; the inhibition (PRVABC59, Concentration 198.0 uM, Number of replicates 2.0, Standard deviation 1.1643103990361166 %) worked out at 82.5%.
On to `O=Cc1ccc(N2CCC(C(=O)N3C[C@@H]4C[C@H](C3)c3cccc(=O)n3C4)CC2)cc1`, for which, where the note is “PRVABC59, Concentration 50.0 uM, Number of replicates 1.0”, the inhibition amounted to 21.2%.
On to `CC(C)Oc1cc(COc2cccnc2F)nc(N2CCNCC2)n1`, for which the inhibition stood at 4.13% (PRVABC59, Concentration 49.5 uM, Number of replicates 2.0, Standard deviation 2.4105168451759336 %); 16.6% (PRVABC59, Concentration 99.01 uM, Number of replicates 2.0, Standard deviation 2.7698794201931607 %); 38.4% (PRVABC59, Concentration 198.0 uM, Number of replicates 2.0, Standard deviation 3.834837221821941 %).
`COc1cc(C(=O)Nc2cnc3ccccc3c2)nc(N2CCNCC2)n1`: the inhibition (PRVABC59, Concentration 49.5 uM, Number of replicates 2.0, Standard deviation 31.670721297793175 %) worked out at 46.6%; the inhibition (PRVABC59, Concentration 99.01 uM, Number of replicates 2.0, Standard deviation 1.978331259427643 %) was 52.6%; the inhibition (PRVABC59, Concentration 198.0 uM, Number of replicates 2.0, Standard deviation 3.25586764970173 %) is 44.4%.
Regarding `COc1cc(COc2cncc3ccccc23)nc(N2CCNCC2)n1`, the inhibition is, setting by setting: (PRVABC59, Concentration 49.5 uM, Number of replicates 2.0, Standard deviation 3.6633197788698872 %) 18.2%; (PRVABC59, Concentration 99.01 uM, Number of replicates 2.0, Standard deviation 8.620902514901289 %) 33.6%; (PRVABC59, Concentration 198.0 uM, Number of replicates 2.0, Standard deviation 2.631600667850739 %) 48.9%.
Take `COC(=O)c1cncc(OCc2cc(OC)nc(N3CCNCC3)n2)c1`: the inhibition (PRVABC59, Concentration 49.5 uM, Number of replicates 2.0, Standard deviation 0.44537620063304795 %) was found to be 8.58%; the inhibition (PRVABC59, Concentration 99.01 uM, Number of replicates 2.0, Standard deviation 1.920430256118165 %) was 19.8%; the inhibition (PRVABC59, Concentration 198.0 uM, Number of replicates 2.0, Standard deviation 1.464841031153957 %) worked out at 42.9%.
For the compound `CCCC[C@H](NC(C)=O)C(=O)N[C@H](C(=O)NCc1ccc(C(N)=O)cc1)c1ccc(OCc2ccccc2)cc1`, the inhibition runs as follows: (PRVABC59, Concentration 49.5 uM, Number of replicates 2.0, Standard deviation 2.8803277655268693 %) 26.6%; (PRVABC59, Concentration 99.01 uM, Number of replicates 2.0, Standard deviation 0.054514419737930774 %) 98.6%; (PRVABC59, Concentration 198.0 uM, Number of replicates 2.0, Standard deviation 0.07632018763310308 %) 99.1%.
For the compound `CCCC[C@H](NC(C)=O)C(=O)N[C@H](C(=O)NCc1ccc(CN)cc1)c1ccccc1`, the inhibition (PRVABC59, Concentration 49.5 uM, Number of replicates 2.0, Standard deviation 2.0326302034025616 %) is 1.09%; the inhibition (PRVABC59, Concentration 99.01 uM, Number of replicates 2.0, Standard deviation 38.99982941752366 %) stood at 27.9%; the inhibition (PRVABC59, Concentration 198.0 uM, Number of replicates 2.0, Standard deviation 3.137845684278008 %) amounted to 79.1%.
On to `CCCCCC(=O)N[C@H](C(=O)NCc1cccc(CN)c1)C1CCCCC1`, for which the inhibition is -2.7% (PRVABC59, Concentration 49.5 uM, Number of replicates 2.0, Standard deviation 0.08302069360936502 %); -1.9% (PRVABC59, Concentration 99.01 uM, Number of replicates 2.0, Standard deviation 0.655862366837183 %); 41.3% (PRVABC59, Concentration 198.0 uM, Number of replicates 2.0, Standard deviation 0.31962821211509684 %).
Regarding `CCCC[C@H](NC(C)=O)C(=O)N[C@@H](C(=O)NCc1ccc(C(N)=O)cc1)c1ccc(OCc2ccccc2)cc1`, the inhibition is -0.555% (PRVABC59, Concentration 49.5 uM, Number of replicates 2.0, Standard deviation 1.682765526064386 %); 2.22% (PRVABC59, Concentration 99.01 uM, Number of replicates 2.0, Standard deviation 1.8317792493099265 %); 8.29% (PRVABC59, Concentration 198.0 uM, Number of replicates 2.0, Standard deviation 1.8535860287294632 %).
On to `CCCC[C@H](NC(C)=O)C(=O)N[C@H](C(=O)Nc1ccc(C(N)=O)cc1)c1ccc(OCc2ccccc2)cc1`, for which the inhibition was -1.83% (PRVABC59, Concentration 49.5 uM, Number of replicates 2.0, Standard deviation 1.0117053428289626 %); 1.23% (PRVABC59, Concentration 99.01 uM, Number of replicates 2.0, Standard deviation 0.9364545471831264 %); 17.7% (PRVABC59, Concentration 198.0 uM, Number of replicates 2.0, Standard deviation 0.5455676889131452 %).
In the case of `CCCC[C@H](NC(C)=O)C(=O)N[C@H](C(=O)NCc1ccc(CN)cc1)c1ccc(OCc2ccccc2)cc1`, the inhibition by setting is: (PRVABC59, Concentration 49.5 uM, Number of replicates 2.0, Standard deviation 3.0246149725930045 %) 4.96%; (PRVABC59, Concentration 99.01 uM, Number of replicates 2.0, Standard deviation 5.4426160865401085 %) 91.7%; (PRVABC59, Concentration 198.0 uM, Number of replicates 2.0, Standard deviation 0.23672907001683724 %) 97.8%.
In the case of `COc1ccc2nc(C(F)(F)F)nc(N3CCN(c4ccc(N)nc4)CC3)c2c1`, the inhibition is 14.4% (PRVABC59, Concentration 49.5 uM, Number of replicates 2.0, Standard deviation 0.8584962379889504 %); 28% (PRVABC59, Concentration 99.01 uM, Number of replicates 2.0, Standard deviation 2.1800251715639205 %); 43.6% (PRVABC59, Concentration 198.0 uM, Number of replicates 2.0, Standard deviation 1.6255789961308644 %).
Regarding `CC(C)(CO)CN1CC[C@H](c2c[nH]c3ccccc23)C1`, the inhibition runs as follows: (PRVABC59, Concentration 49.5 uM, Number of replicates 2.0, Standard deviation 3.1209329969075563 %) 6.14%; (PRVABC59, Concentration 99.01 uM, Number of replicates 2.0, Standard deviation 4.254828207009483 %) 11.2%; (PRVABC59, Concentration 198.0 uM, Number of replicates 2.0, Standard deviation 3.604090306895346 %) 18.1%.
Consider `O=C(O)c1cc(Cl)ccc1NS(=O)(=O)c1ccc(Oc2ccccc2Cl)cc1`, for which the inhibition by setting is: (PRVABC59, Concentration 15.0 uM, Number of replicates 2.0, Standard deviation 1.019095961302742 %) 25.6%; (PRVABC59, Concentration 49.5 uM, Number of replicates 2.0, Standard deviation 0.595671862422896 %) 67%; (PRVABC59, Concentration 99.01 uM, Number of replicates 2.0, Standard deviation 0.9962463002636517 %) 72.9%; (PRVABC59, Concentration 198.0 uM, Number of replicates 2.0, Standard deviation 0.4898259529465772 %) 64.4%.
